Measured values from PubChem BioAssay AID1159580 (chemical genetic matrix, 2015).
Several values for one entry are separate records, joined by “and”; a condition that tells them apart may be missing. Equal values may be shown once. Among all 5,500 compounds or so, about 2,000 (36%) were called active. Another 18% or so got no clear call; they are omitted. The list shows a part of the results. Values without a mark were called inactive. Rule as the data show it: active = normalized growth mostly below about 0.91 (no sharp cut-off); inconclusive = no clear call, values can overlap the other calls; inactive = mostly above about 0.92.

Experiment: chemical genetic growth profiling, strain panel (AID 1159580);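 also: tested at 20 µM; growth read once vehicle control cultures reached saturation at 30 °C; 1 = growth at the plate median or of vehicle wells; lower values mean less growth of the strain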
Conditions: growth OD

CC(CN1c2ccccc2Sc2ccccc21)N(C)C (configuration not stated)
normalized growth (S. cerevisiae deletion strains, locus YKL009W, strain mrt4, hits give low values): 0.924 | normalized growth (S. cerevisiae deletion strains, locus YKL068W, hits give low values): 0.982 | normalized growth (S. cerevisiae deletion strains, locus YKL085W, strain MDH1 (second series), hits give low values): 0.965 | normalized growth (S. cerevisiae deletion strains, locus YKL085W, strain MDH1, hits give low values): 0.965 | normalized growth (S. cerevisiae deletion strains, locus YKL160W, strain elf1, hits give low values): 0.913 | normalized growth (S. cerevisiae deletion strains, locus YKL190W, strain CNB1, hits give low values): 0.995 | normalized growth (S. cerevisiae deletion strains, locus YKR001C, strain vps1, hits give low values): 0.968 | normalized growth (S. cerevisiae deletion strains, locus YKR026C, strain gcn3, hits give low values): 0.972 | normalized growth (S. cerevisiae deletion strains, locus YKR091W, strain srl3, hits give low values): 0.983 | normalized growth (S. cerevisiae deletion strains, locus YLL001W, strain dnm1, hits give low values): 0.879 (active) | normalized growth (S. cerevisiae deletion strains, locus YLL026W, hits give low values): 0.943 | normalized growth (S. cerevisiae deletion strains, locus YLL041C, strain sdh2, hits give low values): 0.982 | normalized growth (S. cerevisiae deletion strains, locus YLR027C, strain aat2, hits give low values): 0.932 | normalized growth (S. cerevisiae deletion strains, locus YLR039C, strain RIC1, hits give low values): 1.23 | normalized growth (S. cerevisiae deletion strains, locus YLR058C, strain SHM2, hits give low values): 0.957 | normalized growth (S. cerevisiae deletion strains, locus YLR102C, strain apc9, hits give low values): 0.981 | normalized growth (S. cerevisiae deletion strains, locus YLR113W, strain HOG1, hits give low values): 1.03 | normalized growth (S. cerevisiae deletion strains, locus YLR221C, strain rsa3, hits give low values): 0.969 | normalized growth (S. cerevisiae deletion strains, locus YLR258W, strain gsy2, hits give low values): 0.974 | normalized growth (S. cerevisiae deletion strains, locus YLR262C, strain YPT6 (second series), hits give low values): 1.07 | normalized growth (S. cerevisiae deletion strains, locus YLR262C, strain YPT6, hits give low values): 1.34 | normalized growth (S. cerevisiae deletion strains, locus YLR268W, strain sec22, hits give low values): 0.947 | normalized growth (S. cerevisiae deletion strains, locus YLR320W, strain mms22, hits give low values): 0.944 | normalized growth (S. cerevisiae deletion strains, locus YLR330W, strain CHS5, hits give low values): 0.993 | normalized growth (S. cerevisiae deletion strains, locus YLR342W, strain FKS1 (second series), hits give low values): 0.928 | normalized growth (S. cerevisiae deletion strains, locus YLR342W, strain FKS1, hits give low values): 0.844 (active) | normalized growth (S. cerevisiae deletion strains, locus YLR357W, strain rsc2, hits give low values): 0.99 | normalized growth (S. cerevisiae deletion strains, locus YLR370C, strain arc18, hits give low values): 0.938 | normalized growth (S. cerevisiae deletion strains, locus YLR371W, strain rom2, hits give low values): 0.962 | normalized growth (S. cerevisiae deletion strains, locus YLR384C, strain iki3, hits give low values): 0.968 | normalized growth (S. cerevisiae deletion strains, locus YLR418C, strain cdc73, hits give low values): 0.955 | normalized growth (S. cerevisiae deletion strains, locus YML016C, strain PPZ1, hits give low values): 0.985 | normalized growth (S. cerevisiae deletion strains, locus YML032C, strain rad52, hits give low values): 0.908 | normalized growth (S. cerevisiae deletion strains, locus YML120C, strain ndi1, hits give low values): 0.921 | normalized growth (S. cerevisiae deletion strains, locus YML124C, strain tub3, hits give low values): 0.983 | normalized growth (S. cerevisiae deletion strains, locus YMR058W, strain fet3, hits give low values): 0.94 | normalized growth (S. cerevisiae deletion strains, locus YMR078C, strain ctf18, hits give low values): 0.98 | normalized growth (S. cerevisiae deletion strains, locus YMR125W, strain sto1, hits give low values): 0.988 | normalized growth (S. cerevisiae deletion strains, locus YMR129W, hits give low values): 0.97 | normalized growth (S. cerevisiae deletion strains, locus YMR205C, strain PFK2, hits give low values): 0.968 | normalized growth (S. cerevisiae deletion strains, locus YMR223W, strain ubp8, hits give low values): 0.992 | normalized growth (S. cerevisiae deletion strains, locus YMR231W, strain pep5, hits give low values): 0.983 | normalized growth (S. cerevisiae deletion strains, locus YMR263W, strain SAP30, hits give low values): 0.999 | normalized growth (S. cerevisiae deletion strains, locus YMR307W, strain GAS1, hits give low values): 1.12 | normalized growth (S. cerevisiae deletion strains, locus YNL067W, strain RPL9B, hits give low values): 0.924 | normalized growth (S. cerevisiae deletion strains, locus YNL071W, strain lat1, hits give low values): 0.969 | normalized growth (S. cerevisiae deletion strains, locus YNL128W, strain TEP1, hits give low values): 1.02 | normalized growth (S. cerevisiae deletion strains, locus YNL175C, strain NOP13, hits give low values): 1.01 | normalized growth (S. cerevisiae deletion strains, locus YNL183C, strain NPR1, hits give low values): 0.964 | normalized growth (S. cerevisiae deletion strains, locus YNL197C, strain WHI3, hits give low values): 1.01 | normalized growth (S. cerevisiae deletion strains, locus YNL209W, strain ssb2, hits give low values): 0.962 | normalized growth (S. cerevisiae deletion strains, locus YNL224C, strain SQS1, hits give low values): 1.01 | normalized growth (S. cerevisiae deletion strains, locus YNL233W, strain BNI4, hits give low values): 0.925 | normalized growth (S. cerevisiae deletion strains, locus YNL248C, strain rpa49, hits give low values): 0.971 | normalized growth (S. cerevisiae deletion strains, locus YNL250W, strain rad50, hits give low values): 0.958 | normalized growth (S. cerevisiae deletion strains, locus YNL271C, strain bni1, hits give low values): 0.973 | normalized growth (S. cerevisiae deletion strains, locus YNL298W, strain CLA4, hits give low values): 0.978 | normalized growth (S. cerevisiae deletion strains, locus YNL307C, strain MCK1, hits give low values): 0.958 | normalized growth (S. cerevisiae deletion strains, locus YNL322C, strain KRE1 (second series), hits give low values): 0.976 | normalized growth (S. cerevisiae deletion strains, locus YNR049C, strain mso1, hits give low values): 0.977 | normalized growth (S. cerevisiae deletion strains, locus YNR052C, strain pop2, hits give low values): 0.976 | normalized growth (S. cerevisiae deletion strains, locus YOL006C, strain TOP1, hits give low values): 0.79 | normalized growth (S. cerevisiae deletion strains, locus YOL012C, strain htz1): 1.06 | normalized growth (S. cerevisiae deletion strains, locus YOL147C, strain pex11, hits give low values): 0.976 | normalized growth (S. cerevisiae deletion strains, locus YOR001W, strain rrp6, hits give low values): 0.889 (active) | normalized growth (S. cerevisiae deletion strains, locus YOR061W, strain CKA2, hits give low values): 0.955 | normalized growth (S. cerevisiae deletion strains, locus YOR069W, strain VPS5, hits give low values): 0.986 | normalized growth (S. cerevisiae deletion strains, locus YOR070C, strain gyp1, hits give low values): 0.965 | normalized growth (S. cerevisiae deletion strains, locus YOR080W, strain dia2, hits give low values): 0.963 | normalized growth (S. cerevisiae deletion strains, locus YOR083W, strain WHI5 (second series), hits give low values): 1.02 | normalized growth (S. cerevisiae deletion strains, locus YOR083W, strain WHI5, hits give low values): 0.898 | normalized growth (S. cerevisiae deletion strains, locus YOR106W, strain vam3, hits give low values): 0.884 | normalized growth (S. cerevisiae deletion strains, locus YOR136W, strain idh2, hits give low values): 0.968 | normalized growth (S. cerevisiae deletion strains, locus YOR144C, strain elg1, hits give low values): 0.989 | normalized growth (S. cerevisiae deletion strains, locus YOR184W, strain ser1, hits give low values): 1.01 | normalized growth (S. cerevisiae deletion strains, locus YOR231W, strain MKK1, hits give low values): 1.01 | normalized growth (S. cerevisiae deletion strains, locus YOR265W, strain rbl2, hits give low values): 0.955 | normalized growth (S. cerevisiae deletion strains, locus YOR270C, strain vph1, hits give low values): 0.998 | normalized growth (S. cerevisiae deletion strains, locus YOR290C, strain snf2, hits give low values): 0.96 | normalized growth (S. cerevisiae deletion strains, locus YOR316C, strain cot1, hits give low values): 0.97 | normalized growth (S. cerevisiae deletion strains, locus YPL051W, strain arl3, hits give low values): 0.863 (active) | normalized growth (S. cerevisiae deletion strains, locus YPL078C, strain atp4, hits give low values): 0.838 (active) | normalized growth (S. cerevisiae deletion strains, locus YPL106C, strain sse1, hits give low values): 0.929 | normalized growth (S. cerevisiae deletion strains, locus YPL240C, strain hsp82, hits give low values): 0.965 | normalized growth (S. cerevisiae deletion strains, locus YPL241C, strain CIN2, hits give low values): 0.989 and 0.995 | normalized growth (S. cerevisiae deletion strains, locus YPL256C, strain CLN2, hits give low values): 1.07 | normalized growth (S. cerevisiae deletion strains, locus YPR119W, strain clb2, hits give low values): 0.971 | normalized growth (S. cerevisiae deletion strains, locus YPR141C, strain kar3, hits give low values): 0.976 | normalized growth (S. cerevisiae deletion strains, locus YPR163C, strain tif3, hits give low values): 0.928 | normalized growth (S. cerevisiae deletion strains, locus YPR167C, strain met16, hits give low values): 0.97 | normalized growth (S. cerevisiae deletion strains, strain wtn01, hits give low values): 0.957 | normalized growth (S. cerevisiae strains, strain wild type, hits give low values): 0.975
